Laboratory results reported in PubChem BioAssay (NCATS).
Records with an inconclusive call do not appear. Activity calls are given as the source filed them. Unless noted, calls follow the shape of the dose curve; as a rule, active = well fitted curve in the direction sought with a large enough effect; inconclusive = small, poorly fitted or top-dose-only effect, or another doubt; inactive = no such curve, though single readings can be large; an effect the other way counts as inactive or inconclusive.

Columns and labels:
[1] = qHTS for differential inhibitors of proliferation of Plasmodium falciparum line HB3 (AID 1886); settings: Potency: Plasmodium falciparum HB3 proliferation inhibition;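 also: parasites grown with compound for 72 h before SYBR Green readout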; also: potency is read from the fitted curve at half-maximal effect
[2] = target: Ferritin light chain (Equus caballus) (UniProt P02791); assay: qHTS Validation Assay for Identification of Novel General Anesthetics (AID 2323); also: series mostly up to about 77 µM
In short: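 10 uM horse-spleen apoferritin + 1-AMA (50% saturated, PBS); cpd pin-transferred, 10 min RT. Ex 380/Em 535 nm endpoint. Activity normalized between free 1-AMA and 1-AMA/apoferritin; 4-parameter Hill fit of concentration-response.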

[3] = target: ATP-dependent DNA helicase Q1 (Homo sapiens) (UniProt P46063); assay: qHTS Validation Assay for Inhibitors of RecQ-Like Dna Helicase 1 (RECQ1) (AID 2353); also: potency is read from the fitted curve at half-maximal effect
In short: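 RECQ1T1 50 nM; forked duplex (20 bp + 30-nt ss tails) 200 nM, ATP 2 mM final; pH 8.0, 2 mM MgCl2, 2.5 ug/ml poly(dI-dC); 15 min compound preincubation; discontinuous kinetic read over 2 h at RT.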

[4] = target: RecQ-like DNA helicase BLM (Homo sapiens) (UniProt P54132); assay: qHTS Validation Assay for Inhibitors of Bloom's syndrome helicase (BLM) (AID 2364); also: potency is read from the fitted curve at half-maximal effect
In short: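 50 nM BLM preincubated 15 min at room temperature with compound in pH 8.0 Tris buffer containing 2.5 ug/ml poly(dI-dC); started with 200 nM TAMRA/BHQ-2 forked duplex and 2 mM ATP (final). Unwinding read as TAMRA fluorescence increase, two reads 2 h apart.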

[5] = High Content Imaging Cell-Based qHTS for Inhibitors of the mTORC1 Signaling Pathway in MEF (Tsc2-/-, p53-/-) Cells (AID 2666);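 also: percent of cells scored positive for phospho-rpS6 Ser235/236 immunostaining by imaging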
In short: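 MEF Tsc2-/- p53-/- (empty vector), DMEM/10% FBS; cpd 24 h 37 °C; PFA fix, Alexa-488 p-rpS6 S235/236 Ab, Hoechst; imaged; rapamycin-defined inhibition; % positive cells/well.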

[6] = High Content Imaging Cell-Based qHTS for Inhibitors of the mTORC1 Signaling Pathway in MEF Cells (AID 2667); also: potency is read from the fitted curve at half-maximal effect
In short: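 Read-out is the share of phospho-rpS6-positive cells per well, from Hoechst-normalized Alexa-488 Ser235/236 staining imaged on IN Cell. Cells: WT Tsc2-expressing Tsc2-/-, p53-/- MEFs exposed to compound for 24 hrs.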

[7] = Cytometry Cell-Based qHTS for Inhibitors of the mTORC1 Signaling Pathway in MEF cells (AID 2668);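 also: Tsc2-/- p53-/- mouse embryonic fibroblasts stably re-expressing wild-type Tsc2; percent cells positive for phospho-rpS6 Ser235/236 relative to propidium iodide stain; series mostly up to about 38 µM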
In short: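 Read-out: phospho-rpS6 Ser235/236 immunofluorescence normalized to propidium iodide intensity, scored as % active cells against a rapamycin (7.5 nM) threshold. Cells: Tsc2-/-, p53-/- MEFs stably expressing WT Tsc2, compound-treated 24 hrs at 37 degree Celsius.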

[8] = Validation screen for small molecules that induce DNA re-replication in MCF 10A normal breast cells (AID 463097); also: nearly all actives have a fitted effect of over 60% in size
In short: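 250 MCF 10A cells/well; compound pin-transferred; 48 hr, 37 C, 5% CO2; Hoechst 40 min; imaged 405/500-530 nm. Hits = more high-intensity nuclei.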

[9] = target: Ubiquitin carboxyl-terminal hydrolase 2 (Homo sapiens) (UniProt O75604); assay: qHTS Validation Assay for Inhibitors of Ubiquitin-specific Protease USP2a Using CHOP2 as the Reporter (AID 463106)
In short: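 Fluorescence read-out at Ex 485nm/Em 531nm after 60min RT, following addition of 25nM Ub-CHOP2 plus 25nM reporter substrate to USP2 core (10nM) pretreated 30min with compound. Data normalized to NEM full inhibition; concentration-response curves fitted.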

[10] = target: DNA polymerase III PolC-type (Bacillus subtilis (strain 168)) (UniProt P13267); assay: qHTS Validation Assay for the Inhibitors of DNA Replication in Gram-Positive Bacteria (AID 485295); also: potency is read from the fitted curve at half-maximal effect
In short: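 PicoGreen fluorescence (ex 480–485/em 535–540 nm) reports dsDNA synthesized on ssM13Gori template with dNTPs/NTPs. Enzyme: holoenzyme rebuilt from purified PolC, beta subunit, SSB and primase. Compound preincubated before substrate addition; RT throughout.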

[11] = target: Tumor susceptibility gene 101 protein (Homo sapiens) (UniProt Q99816); assay: qHTS Validation Assay for Iinhibitors of HIV-1 Budding by Blocking the Interaction of PTAP/TSG101 (AID 485342; calls by dose curve)
In short: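 FP read-out: FITC-PTAP peptide, 50 nM final, binding Tsg101 binding domain, 10 uM final; 20 min r.t.; 10 mM HEPES pH 7.5, 0.15 M NaCl, 0.01% Tween 20, 3 mM EDTA, 0.1 mM TCEP.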

[12] = qHTS Validation Assay to Find Inhibitors of Chronic Active B-Cell Receptor Signaling (AID 485345; active = well fitted curve in the direction sought with a large enough effect in the main read-out, with a control signal flat, not every such curve was filed as active)
In short: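 TMD8 ABC-DLBCL cells stably carrying doxycycline-inducible IkappaBalpha–green luciferase fusion plus unfused red luciferase; compounds 46 uM to 3 nM, 4 h at 37C with doxycycline. Corrected green/red luminescence ratio normalized to 10 uM MG-132 and basal cell wells; curves fitted.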

[13] = target: Beta-2 adrenergic receptor (Homo sapiens) (UniProt P07550); assay: qHTS validation assay of beta-arrestin-biased ligands of beta2-adrenergic receptor (AID 485366)
In short: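 Agonism was measured as beta-arrestin recruitment to recombinant beta2-AR, releasing tTA to drive luciferase. Cells were exposed for 18 hr at 37 degrees C to a series up to 46 microM. %Activity from corrected luminescence gave concentration-response curves.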

[14] = Quantitative high throughput screen for delayed death inhibitors of the malarial parasite plastid, 96 hour incubation (AID 488745); also: nearly all actives have a fitted effect of over 70% in size; also: potency is read from the fitted curve at half-maximal effect
In short: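 Readout is firefly luciferase luminescence from an integrated reporter in P. falciparum; lower signal marks inhibited growth. Cultures at 2% hematocrit and 0.1% parasitemia were treated with compound across two generations (96 h, 37 C, 5% CO2).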

[15] = Quantitative high throughput screen for delayed death inhibitors of the malarial parasite plastid, 48 hour incubation (AID 488752); also: nearly all actives have a fitted effect of over 65% in size; also: potency is read from the fitted curve at half-maximal effect
In short: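 First, compound was pinned into RPMI 1640 medium containing 0.5% Albumax. Next, reporter-parasite-infected erythrocytes were added to 2% hematocrit and 0.1% parasitemia. After 48 h at 37 C under 5% CO2, luciferase detection reagent was added and luminescence read.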

[16] = target: Thioredoxin reductase 1, cytoplasmic (Rattus norvegicus) (UniProt O89049); assay: qHTS Assay for Substrates of Mammalian Selenoprotein Thioredoxin Reductase 1 (TrxR1) (AID 488772);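 also: series mostly up to about 57 µM; a drop in NADPH fluorescence below the no-compound background marks a TrxR1 substrate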
In short: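 In this dual-purpose format, potential substrates are identified from the first fluorescence read after selenite addition, not from the 8-minute delta. Rat enzyme is preincubated with NADPH and then with compound at ~22 deg C.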

[17] = Cytometric Cell-Based qHTS for Inhibitors of the mTORC1 Signaling Pathway in MEF (Tsc2-/-, p53-/-) Cells (AID 2660);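 also: Tsc2 and p53 null MEFs carrying empty vector with compound for 24 h; percent of cells above a phospho-rpS6 to PI ratio cutoff in each well; series mostly up to about 38 µM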
In short: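 Immunofluorescence qHTS of rpS6 Ser235/236 phosphorylation: MEFs (Tsc2-/-, p53-/-) treated 24 h, 37 C, in DMEM + 10% FBS. Alexa-488 signal normalized to PI count, referenced to rapamycin (7.5 nM) and DMSO; PI cell number recorded for viability.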

[18] = target: ATP-dependent 6-phosphofructokinase (Trypanosoma brucei brucei) (UniProt O15648); assay: qHTS Validation Assay to Find Inhibitors of T. brucei phosphofructokinase (AID 485368); settings: outcome: dose series up to 57.5 µM
In short: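 ADP-Glo luminescence, two-step: residual ATP depleted, then ADP converted to ATP for luciferase. Enzyme 1.25 nM, F6P 0.5 mM, ATP 0.1 mM, pH 8.0 TEA buffer, 45 min RT. Curves fitted and classed by quality and efficacy.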

Measured: Potency

Sequence of DNA polymerase III PolC-type (Bacillus subtilis (strain 168)) (P13267 whole entry, looked up): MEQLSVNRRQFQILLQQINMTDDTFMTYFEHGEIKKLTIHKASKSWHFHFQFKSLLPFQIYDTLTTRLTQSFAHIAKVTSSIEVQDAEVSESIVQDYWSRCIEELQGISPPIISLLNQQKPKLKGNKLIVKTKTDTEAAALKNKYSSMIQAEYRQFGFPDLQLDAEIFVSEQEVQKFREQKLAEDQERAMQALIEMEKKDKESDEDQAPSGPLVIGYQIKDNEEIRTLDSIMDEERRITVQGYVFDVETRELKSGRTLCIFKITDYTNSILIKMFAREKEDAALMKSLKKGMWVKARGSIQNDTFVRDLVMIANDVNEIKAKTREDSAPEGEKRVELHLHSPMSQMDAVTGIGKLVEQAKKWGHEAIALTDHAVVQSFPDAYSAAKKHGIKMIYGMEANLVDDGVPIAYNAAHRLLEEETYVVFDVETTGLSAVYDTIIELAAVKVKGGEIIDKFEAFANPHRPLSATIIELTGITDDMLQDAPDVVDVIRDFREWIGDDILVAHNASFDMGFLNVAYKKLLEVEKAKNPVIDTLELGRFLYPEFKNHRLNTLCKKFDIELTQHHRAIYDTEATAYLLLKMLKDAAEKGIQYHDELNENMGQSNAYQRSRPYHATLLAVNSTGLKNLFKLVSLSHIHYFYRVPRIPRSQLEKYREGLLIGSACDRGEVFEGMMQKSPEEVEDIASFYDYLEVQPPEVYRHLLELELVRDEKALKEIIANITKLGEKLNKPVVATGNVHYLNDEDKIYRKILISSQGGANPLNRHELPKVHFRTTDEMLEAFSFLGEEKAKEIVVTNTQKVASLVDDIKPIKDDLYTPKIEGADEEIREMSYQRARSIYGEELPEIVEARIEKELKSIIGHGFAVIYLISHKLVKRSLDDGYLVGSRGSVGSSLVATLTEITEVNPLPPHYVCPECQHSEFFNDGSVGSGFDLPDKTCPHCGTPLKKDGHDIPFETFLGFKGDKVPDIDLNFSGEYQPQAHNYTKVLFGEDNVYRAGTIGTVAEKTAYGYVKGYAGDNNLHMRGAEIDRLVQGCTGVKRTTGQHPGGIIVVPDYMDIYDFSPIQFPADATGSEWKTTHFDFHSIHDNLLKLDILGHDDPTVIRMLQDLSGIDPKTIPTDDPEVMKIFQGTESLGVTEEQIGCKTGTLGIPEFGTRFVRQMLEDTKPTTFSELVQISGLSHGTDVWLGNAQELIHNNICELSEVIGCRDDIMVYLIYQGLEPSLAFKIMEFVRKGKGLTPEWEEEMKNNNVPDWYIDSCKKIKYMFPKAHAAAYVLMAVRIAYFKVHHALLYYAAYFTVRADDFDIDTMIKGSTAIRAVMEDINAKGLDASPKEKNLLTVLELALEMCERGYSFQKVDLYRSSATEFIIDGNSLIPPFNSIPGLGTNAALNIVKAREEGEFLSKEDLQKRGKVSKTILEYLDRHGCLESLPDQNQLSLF
Sequence of Beta-2 adrenergic receptor (Homo sapiens) (P07550 whole entry, looked up): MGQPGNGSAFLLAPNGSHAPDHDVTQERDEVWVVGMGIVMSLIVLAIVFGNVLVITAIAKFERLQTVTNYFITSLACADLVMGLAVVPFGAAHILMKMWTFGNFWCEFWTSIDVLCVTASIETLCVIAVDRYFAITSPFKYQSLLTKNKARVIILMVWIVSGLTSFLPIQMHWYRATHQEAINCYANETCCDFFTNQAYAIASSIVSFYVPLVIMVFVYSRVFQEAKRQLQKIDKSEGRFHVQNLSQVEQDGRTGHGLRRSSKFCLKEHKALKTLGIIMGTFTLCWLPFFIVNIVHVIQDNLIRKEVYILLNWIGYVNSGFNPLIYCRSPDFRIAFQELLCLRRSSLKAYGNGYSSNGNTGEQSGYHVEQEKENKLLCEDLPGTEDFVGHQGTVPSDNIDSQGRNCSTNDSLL
Sequence of ATP-dependent DNA helicase Q1 (Homo sapiens) (P46063 whole entry, looked up): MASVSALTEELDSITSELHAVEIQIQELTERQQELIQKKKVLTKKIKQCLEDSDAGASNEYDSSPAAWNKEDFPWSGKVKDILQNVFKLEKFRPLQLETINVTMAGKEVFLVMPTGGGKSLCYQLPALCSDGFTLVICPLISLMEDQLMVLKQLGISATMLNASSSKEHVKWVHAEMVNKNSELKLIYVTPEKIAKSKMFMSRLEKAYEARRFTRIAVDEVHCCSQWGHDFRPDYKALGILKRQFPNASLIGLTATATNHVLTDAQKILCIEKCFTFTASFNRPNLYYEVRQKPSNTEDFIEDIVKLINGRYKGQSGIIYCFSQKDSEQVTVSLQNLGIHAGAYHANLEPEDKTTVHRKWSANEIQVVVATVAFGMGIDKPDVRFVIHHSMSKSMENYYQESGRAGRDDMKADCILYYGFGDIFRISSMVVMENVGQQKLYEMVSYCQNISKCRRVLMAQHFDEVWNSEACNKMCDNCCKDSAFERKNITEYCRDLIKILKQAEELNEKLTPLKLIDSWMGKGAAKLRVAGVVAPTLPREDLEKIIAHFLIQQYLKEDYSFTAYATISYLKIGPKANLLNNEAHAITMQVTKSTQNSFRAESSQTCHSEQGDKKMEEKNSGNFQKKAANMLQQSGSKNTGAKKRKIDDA
Sequence of Thioredoxin reductase 1, cytoplasmic (Rattus norvegicus) (O89049 whole entry, looked up): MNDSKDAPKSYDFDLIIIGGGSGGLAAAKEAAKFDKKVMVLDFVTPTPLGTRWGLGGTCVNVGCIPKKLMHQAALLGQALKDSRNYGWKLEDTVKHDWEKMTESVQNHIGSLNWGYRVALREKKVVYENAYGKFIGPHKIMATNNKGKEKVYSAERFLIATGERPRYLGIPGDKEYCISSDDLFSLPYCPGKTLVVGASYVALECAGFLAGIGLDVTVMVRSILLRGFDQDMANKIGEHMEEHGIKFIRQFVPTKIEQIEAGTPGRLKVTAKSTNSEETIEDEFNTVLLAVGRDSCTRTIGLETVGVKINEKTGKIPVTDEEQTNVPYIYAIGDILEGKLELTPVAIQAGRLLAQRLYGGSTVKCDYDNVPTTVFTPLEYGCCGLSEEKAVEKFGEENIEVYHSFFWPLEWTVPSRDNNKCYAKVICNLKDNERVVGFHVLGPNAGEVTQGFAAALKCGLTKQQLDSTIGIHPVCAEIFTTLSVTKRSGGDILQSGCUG
Sequence of Tumor susceptibility gene 101 protein (Homo sapiens) (Q99816 whole entry, looked up, the tested form may be a part): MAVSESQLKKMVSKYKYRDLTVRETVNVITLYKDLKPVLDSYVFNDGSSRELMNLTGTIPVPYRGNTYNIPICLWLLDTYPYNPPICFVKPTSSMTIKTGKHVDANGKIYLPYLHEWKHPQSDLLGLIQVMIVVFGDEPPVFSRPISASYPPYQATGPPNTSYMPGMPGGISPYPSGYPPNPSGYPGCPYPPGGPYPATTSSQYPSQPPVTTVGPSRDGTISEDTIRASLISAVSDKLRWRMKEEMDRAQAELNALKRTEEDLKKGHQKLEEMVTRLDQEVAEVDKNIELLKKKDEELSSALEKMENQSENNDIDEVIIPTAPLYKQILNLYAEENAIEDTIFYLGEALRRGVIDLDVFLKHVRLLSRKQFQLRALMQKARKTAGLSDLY
Sequence of RecQ-like DNA helicase BLM (Homo sapiens) (P54132 whole entry, looked up): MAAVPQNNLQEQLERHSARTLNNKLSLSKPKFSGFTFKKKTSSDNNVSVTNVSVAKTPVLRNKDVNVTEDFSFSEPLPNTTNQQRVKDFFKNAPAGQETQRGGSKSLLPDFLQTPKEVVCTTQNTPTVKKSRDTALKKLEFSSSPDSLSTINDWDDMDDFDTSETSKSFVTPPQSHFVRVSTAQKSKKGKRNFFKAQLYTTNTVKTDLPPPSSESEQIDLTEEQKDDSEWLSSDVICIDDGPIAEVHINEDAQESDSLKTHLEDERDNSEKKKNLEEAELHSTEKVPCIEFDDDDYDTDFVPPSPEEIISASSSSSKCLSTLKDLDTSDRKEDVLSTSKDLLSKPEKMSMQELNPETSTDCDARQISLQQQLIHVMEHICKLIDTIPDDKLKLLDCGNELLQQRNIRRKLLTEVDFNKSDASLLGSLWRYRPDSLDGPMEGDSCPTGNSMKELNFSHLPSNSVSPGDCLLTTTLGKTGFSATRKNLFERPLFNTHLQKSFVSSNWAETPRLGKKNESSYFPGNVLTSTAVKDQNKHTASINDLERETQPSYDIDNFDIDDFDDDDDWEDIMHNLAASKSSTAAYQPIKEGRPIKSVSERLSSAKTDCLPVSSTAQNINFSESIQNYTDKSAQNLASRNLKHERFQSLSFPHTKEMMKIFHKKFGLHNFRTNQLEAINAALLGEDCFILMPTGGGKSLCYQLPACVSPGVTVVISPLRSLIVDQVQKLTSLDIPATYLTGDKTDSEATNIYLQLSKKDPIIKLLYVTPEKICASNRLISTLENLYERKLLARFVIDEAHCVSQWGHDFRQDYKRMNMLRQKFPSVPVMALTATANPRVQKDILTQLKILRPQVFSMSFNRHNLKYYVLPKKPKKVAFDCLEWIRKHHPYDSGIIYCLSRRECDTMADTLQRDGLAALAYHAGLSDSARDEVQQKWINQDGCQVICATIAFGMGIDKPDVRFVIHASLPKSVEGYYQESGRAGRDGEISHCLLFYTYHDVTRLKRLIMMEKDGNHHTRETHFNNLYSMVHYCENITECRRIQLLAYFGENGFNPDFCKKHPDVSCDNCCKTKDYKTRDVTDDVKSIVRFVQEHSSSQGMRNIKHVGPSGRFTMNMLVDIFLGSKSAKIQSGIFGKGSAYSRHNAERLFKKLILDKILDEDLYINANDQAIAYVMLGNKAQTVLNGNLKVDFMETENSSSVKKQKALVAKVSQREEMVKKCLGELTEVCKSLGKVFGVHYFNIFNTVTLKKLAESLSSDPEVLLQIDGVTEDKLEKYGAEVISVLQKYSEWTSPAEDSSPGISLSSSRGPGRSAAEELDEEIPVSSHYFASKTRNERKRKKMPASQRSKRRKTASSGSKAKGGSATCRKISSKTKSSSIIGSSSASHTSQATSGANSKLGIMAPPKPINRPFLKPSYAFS
Sequence of Ferritin light chain (Equus caballus) (P02791 2-175 limits assumed): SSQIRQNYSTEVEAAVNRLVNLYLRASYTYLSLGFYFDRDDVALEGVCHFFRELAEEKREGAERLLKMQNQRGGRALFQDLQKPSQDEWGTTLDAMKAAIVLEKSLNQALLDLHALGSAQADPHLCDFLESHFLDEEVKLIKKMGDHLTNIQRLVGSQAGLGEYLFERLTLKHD

O=C1CC2(CCCC2)CC(=O)N1CCCCN1CCN(c2ncccn2)CC1
not listed: [17] | [18]
inactive: all other assays above

CC(C)NNC(=O)c1ccncc1
not listed: [5] | [11] | [14] | [17] | [18]
inactive: all other assays above

NCCCNCCSP(=O)(O)O
not listed: [4]
inactive: all other assays above

Fc1ccc(C(c2ccc(F)cc2)N2CCN(C/C=C/c3ccccc3)CC2)cc1
active: [1] 10 µM | [14] 10.4 µM
not listed: [4] | [8] | [15] | [18]
inactive: all other assays above

OCCN1CCN(CC/C=C2/c3ccccc3Sc3ccc(C(F)(F)F)cc32)CC1
active: [1] 5.01 µM | [14] 6.57 µM | [15] 8.28 µM
not listed: [5] | [7] | [8] | [12] | [17] | [18]
inactive: all other assays above

C[C@]12C=CC(=O)C=C1CC[C@H]1[C@@H]3C[C@@H](O)[C@](O)(C(=O)CO)[C@@]3(C)C[C@H](O)[C@@]12F
not listed: [4] | [8] | [12] | [18]
inactive: all other assays above

CCCCNc1c(C(=O)OCC)c(C)nc2c1cnn2CC
active: [1] 12.6 µM
not listed: [4] | [8] | [12] | [14] | [15] | [16] | [18]
inactive: all other assays above

C[N+](C)(C)CCOC(N)=O
not listed: [4] | [18]
inactive: all other assays above

NC/C=C/C(=O)O
not listed: [4] | [5] | [16] | [18]
inactive: all other assays above

CCO/C([O-])=N/c1c[n+](N2CCOCC2)no1
not listed: [4] | [11] | [14]
inactive: all other assays above

C[N+](C)(C)CCOC(=O)CCC(=O)OCC[N+](C)(C)C
not listed: [4]
inactive: all other assays above

NC(=O)c1ncn([C@@H]2O[C@H](CO)[C@@H](O)[C@H]2O)c1O
not listed: [4] | [18]
inactive: all other assays above

COc1ccc(CCN(C)CCCC(C#N)(c2cc(OC)c(OC)c(OC)c2)C(C)C)cc1OC (stereo not drawn)
active: [1] 2.82 µM | [14] 11.7 µM | [15] 8.28 µM
not listed: [8] | [11] | [12] | [17] | [18]
inactive: all other assays above

C[C@]12CCC(=O)C=C1CC[C@@H]1[C@@H]2C(=O)C[C@@]2(C)[C@H]1CC[C@]2(O)C(=O)CO
not listed: [8] | [12] | [17]
inactive: all other assays above

CCN(CC)CCNC(=O)c1cc(S(C)(=O)=O)ccc1OC
not listed: [4] | [5] | [11] | [18]
inactive: all other assays above

CO[C@@]1(NC(=O)CSCC#N)C(=O)N2C(C(=O)O)=C(CSc3nnnn3C)CS[C@@H]21
not listed: [4] | [18]
inactive: all other assays above

COc1cc(C(=O)OCCCN2CCCN(CCCOC(=O)c3cc(OC)c(OC)c(OC)c3)CC2)cc(OC)c1OC
inactive: [2] | [3] | [4] | [9] | [10] | [13] | [16]
active: [1] 8.91 µM | [14] 6.57 µM | [15] 13.1 µM

CC(=O)[C@]1(O)Cc2c(O)c3c(c(O)c2[C@@H](O[C@H]2C[C@H](N)[C@H](O)[C@H](C)O2)C1)C(=O)c1ccccc1C3=O
active: [1] 1.12 µM | [3] 11.2 µM | [4] 12.6 µM | [6] 0.414 µM | [10] 1.06 µM | [14] 3.29 µM | [15] 3.7 µM
inactive: [2] | [13] | [16]

CCN(CC)CCNC(=O)c1ccc(NC(C)=O)cc1
not listed: [4] | [8] | [18]
inactive: all other assays above
